Active and inactive are the calls of the source.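 Rule for the calls, unless noted: active = fluorescence slope after compound addition differing from the mean of all screened samples at 99.7% confidence, in either direction; inactive = the rest.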
Tests used:
[1] = inhibitors of TNFa-induced NFkB p65 translocation, primary screen, imaging, HUVEC, MLSMR starter and 10KST1 sets (AID 438;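 active = inhibition above 20% together with a positive visual image hit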;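 note: compound added about 3h40 before a 20 min TNFalpha stimulation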;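 for inhibition: signal is the nuclear over cytoplasmic p65 intensity ratio per well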); conditions: HUVEC TNFa-induced p65 nuclear translocation; cell count: measured here: nuclei count (cytotoxicity indicator), at 2.08 µM; inhibition: at 2 µM, stronger effect = higher value, 0% TNFa-plus-vehicle, 100% no-TNFa wells
[2] = inhibitors of mutant huntingtin aggregation, primary screen, imaging, exon1htt(103Q)mCFP cells, high-content imaging (AID 483;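 active = visual image review flags a hit and inhibition of aggregation exceeds 20%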;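 note: compound exposure lasted 3 days before fixation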;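 for nuclei count: percent of the per-plate median nuclei count of sample wells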); conditions: exon1htt(103Q)mCFP cell line, aggregate imaging, at 2 µM; inhibition of aggregation: stronger effect = higher value; nuclei count: measured here: cell count, toxicity
[3] = inhibitors of E-selectin induction by TNFa, primary screen, imaging, HUVEC, immunofluorescence, MLSMR starter and 10KST1 sets (AID 487;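 active = visually confirmed hit in the image check and inhibition above 20%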;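 for inhibition: signal is fraction of cell area covered by stained E-selectin grains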;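 for nuclei count: 100% = median nuclei count of all wells on the same plate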); conditions: HUVEC TNFalpha-induced E-selectin immunofluorescence imaging, at 2 µM; inhibition: stronger effect = higher value; nuclei count: measured here: cell number, toxicity
[4] = target: Voltage-gated potassium channel subunit beta-2 (Rattus norvegicus) (UniProt P62483); assay: KvBeta enzyme negative modulators, primary screen, biochemical, NADPH fluorescence (AID 622;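 active = fluorescence slope higher than the sample average by over 3 SD, cut at about -0.22 in these data, passing the limit was not always enough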;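 note: slope of raw intensity against log time taken from 70 to 1610 s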); conditions: recombinant KvBeta, 4-cyanobenzaldehyde reduction, at 10 µM, stronger effect = higher value
Chain of Voltage-gated potassium channel subunit beta-2 (Rattus norvegicus) (P62483 whole entry, looked up): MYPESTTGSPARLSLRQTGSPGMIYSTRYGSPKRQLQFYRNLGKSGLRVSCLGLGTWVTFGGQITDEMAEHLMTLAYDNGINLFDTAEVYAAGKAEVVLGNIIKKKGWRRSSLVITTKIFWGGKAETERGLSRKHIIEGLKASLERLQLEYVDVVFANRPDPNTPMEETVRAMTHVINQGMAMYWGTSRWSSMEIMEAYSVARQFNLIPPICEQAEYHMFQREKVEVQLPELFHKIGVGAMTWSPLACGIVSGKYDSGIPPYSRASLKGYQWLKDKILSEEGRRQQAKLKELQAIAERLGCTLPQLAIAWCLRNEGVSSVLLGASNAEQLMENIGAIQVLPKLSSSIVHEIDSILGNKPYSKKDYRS

[5] = target: Voltage-gated potassium channel subunit beta-2 (Rattus norvegicus) (UniProt P62483); assay: KvBeta positive modulators, primary screen, biochemical, NADPH fluorescence (AID 623;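 active = NADPH fluorescence slope more negative than the mean of all samples by about 3 SD, 99.7% confidence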;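 note: fluorescence intensity change per second fitted from 20 to 320 s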); conditions: Recombinant KvBeta, NADPH fluorescence decrease slope, 10 min; at 10 µM; stronger effect = lower value
[6] = target: Alpha-2C adrenergic receptor (Homo sapiens) (UniProt P18825); assay: modulators of alpha2C/GIRK thallium flux, primary screen, cell-based, HEK293 alpha2C/GIRK1/2 (AID 624); conditions: thallium flux BTC fluorescence, at 10 µM, actives lie on both sides;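 note: slope of fluorescence ratio to pre-addition baseline per second over 15 to 24 s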
Chain of Alpha-2C adrenergic receptor (Homo sapiens) (P18825 whole entry, looked up): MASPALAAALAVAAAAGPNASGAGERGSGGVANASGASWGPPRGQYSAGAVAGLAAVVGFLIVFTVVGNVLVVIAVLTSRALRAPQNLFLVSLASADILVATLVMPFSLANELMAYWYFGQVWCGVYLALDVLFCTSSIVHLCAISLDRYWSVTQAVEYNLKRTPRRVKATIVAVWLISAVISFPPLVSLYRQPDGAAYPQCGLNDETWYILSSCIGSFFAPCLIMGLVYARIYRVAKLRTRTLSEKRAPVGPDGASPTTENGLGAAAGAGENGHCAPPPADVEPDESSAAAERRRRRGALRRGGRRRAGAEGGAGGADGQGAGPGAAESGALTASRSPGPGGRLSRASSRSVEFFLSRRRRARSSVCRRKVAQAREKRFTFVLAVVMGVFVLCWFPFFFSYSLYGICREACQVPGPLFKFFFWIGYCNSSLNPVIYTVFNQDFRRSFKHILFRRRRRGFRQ

[7] = inhibitors of Sendai virus-induced IRF3 signaling, primary screen, TLR/RLR signaling modifier project, cell-based, Sendai virus stimulus, luciferase, 10K MLSCN set (AID 602276;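 active = inhibition at or above 50% at 10 µM; inactive = inhibition below 50%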;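 note: firefly luciferase from ISG56 promoter only with Renilla not read in this screen; 0% = Sendai virus plus DMSO and 100% = medium plus DMSO without virus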); conditions: HEK293 RL24 IRF3 luciferase reporter, at 10 µM, stronger effect = higher value
[8] = inhibitors of poly I:C-induced TLR3 signaling, primary screen, cell-based, poly I:C stimulus, luciferase, 10K MLSCN set (AID 602277;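 active = inhibition of the reporter signal at or above 50%; inactive = inhibition below 50%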); conditions: HEK293-TLR3 RL24 IRF3 luciferase reporter, at 10 µM, stronger effect = higher value

| SMILES | cell count [1] | inhibition [1] | inhibition of aggregation [2] | nuclei count [2] [%] | inhibition [3] | nuclei count [3] [%] | fluorescence slope [4] | NADPH fluorescence slope [5] | slope [6] | inhibition [7] | inhibition [8] |
| --- | --- | --- | --- | --- | --- | --- | --- | --- | --- | --- | --- |
| Cc1ccc(-n2ncc3c(=O)n(CC(=O)NCc4ccco4)cnc32)cc1 | 473 | -7% (inactive) | 9.4% (inactive) | 110 | -72.1% (inactive) | 108 | -0.485 (inactive) | -0.000156 (inactive) | 0.00543 (inactive) | 21.7% (inactive) | 20.3% (inactive) |
| COc1ccc(C(=O)Nc2cccc(C)c2)cc1S(=O)(=O)N1CCOCC1 | 550 | -25.9% (inactive) | 0.7% (inactive) | 102 | -48.3% (inactive) | 111 | -0.572 (inactive) | -5.7e-05 (inactive) | 0.0063 (inactive) | 6.15% (inactive) | 3.92% (inactive) |
| CCOc1ccc(Cn2nnc(C(=O)Nc3cc(C)cc(C)c3)c2N)cc1 | 751 | -0.6% (inactive) | 12.1% (inactive) | 100 | -46.9% (inactive) | 108 | -0.521 (inactive) | -2.6e-05 (inactive) | 0.00695 (inactive) | 2.58% (inactive) | 9.37% (inactive) |
| CC(C)OC(=O)CCCCCN1C(=O)CSC1=S | 448 | -9.2% (inactive) | -5.3% (inactive) | 80.5 | -93.7% (inactive) | 114 | -0.539 (inactive) | -1.3e-05 (inactive) | 0.00459 (inactive) | 1.67% (inactive) | -4.31% (inactive) |
| O=C(O)C1CC=CCC1C(=O)Nc1ccc(S(=O)(=O)N2CCCc3ccccc32)cc1 (centres undefined) | 335 | -7.5% (inactive) | -17.2% (inactive) | 92.3 | -43.1% (inactive) | 126 | -0.599 (inactive) | -3.1e-05 (inactive) | 0.00437 (inactive) | 46% (inactive) | -62.7% (inactive) |
| Cn1c(NC(=O)c2cccc(Cn3cc(Cl)cn3)c2)nc2ccccc21 | 778 | -2.9% (inactive) | -32.7% (inactive) | 104 | -61.1% (inactive) | 113 | -0.548 (inactive) | -1.6e-05 (inactive) | 0.00464 (inactive) | -25.1% (inactive) | -112% (inactive) |
| CCSc1nc2c(c(=O)[nH]1)C(c1cccnc1)C(C(=O)OC(C)C)=C(C)N2 (centres undefined) | 500 | 3.8% (inactive) | 19.4% (inactive) | 93.1 | -57.7% (inactive) | 103 | -0.475 (inactive) | -1.6e-05 (inactive) | 0.00631 (inactive) | 1.95% (inactive) | 25.7% (inactive) |
| Cn1c(-c2ccccc2)cc(=O)c2ccccc21 | 419 | -3.8% (inactive) | 2.5% (inactive) | 92.7 | -39.8% (inactive) | 118 | -0.457 (inactive) | 3.9e-05 (inactive) | 0.00556 (inactive) | 9.11% (inactive) | 16.3% (inactive) |
| Nc1ccc(C(=O)OCCCc2nc3ccccc3[nH]2)cc1 | 366 | -2.2% (inactive) | 10.5% (inactive) | 95.7 | 9% (inactive) | 92.5 | -0.589 (inactive) | -5.8e-05 (inactive) | 0.00614 (inactive) | -17.1% (inactive) | -17.7% (inactive) |
| CC1=C(C(=O)OC(C)C)C(c2ccccn2)n2ncnc2N1 (centres undefined) | 751 | -0.6% (inactive) | -35.6% (inactive) | 79.5 | -75.2% (inactive) | 110 | -0.569 (inactive) | -3e-05 (inactive) | 0.00699 (inactive) | 0.999% (inactive) | 30.5% (inactive) |
| Cc1ccc(CCNC(=O)C2CCCN2S(=O)(=O)c2ccc3c(c2)CCC(=O)N3)cc1 (centres undefined) | 702 | -4.8% (inactive) | -29.3% (inactive) | 102 | -35% (inactive) | 121 | -0.547 (inactive) | -1e-05 (inactive) | 0.0066 (inactive) | -15.7% (inactive) | 0.529% (inactive) |
| Cc1cc2ccccc2c(=O)n1CC(=O)N(C)c1ccc(F)cc1 | 629 | -4.7% (inactive) | -4.1% (inactive) | 98 | -74.2% (inactive) | 103 | -0.353 (inactive) | -5.6e-05 (inactive) | 0.00579 (inactive) | 2.03% (inactive) | 9.91% (inactive) |
| CCOC(=O)c1c(C)[nH]c(C(=O)CSc2nc3ccccc3o2)c1C | 479 | 10.6% (inactive) | -23.1% (inactive) | 107 | 28.7% (inactive) | 94.5 | -0.3 (inactive) | 1.8e-05 (inactive) | 0.00682 (inactive) | -1.31% (inactive) | 0.358% (inactive) |
| CC(=O)N1CCC(N(C(=O)Nc2ccc(C)c(C)c2)C2CCCC2)CC1 | 644 | -3.1% (inactive) | -11.9% (inactive) | 52.8 | -61.6% (inactive) | 106 | -0.258 (inactive) | -1.2e-06 (inactive) | 0.0055 (inactive) | 11.1% (inactive) | 15% (inactive) |

Source: PubChem BioAssay
